Source: PubChem
A selection: hits, their analogues and other compounds. The true share with any hit is near 7.9%.
LASV entry inh = Lassa virus entry inhibition. Lassa virus pseudotype entry inhibition, cell reporter. Potency, µM (titrated, usually from 37.9 µM), for inactives: at the top dose activity change, negative = inhibition, usual class: inhibitors. 300,000 compounds, 1.2% hits; calls by dose curve; tested in HEK293 cells; further: potency means the concentration at half of the fitted maximal effect; nearly all actives have a fitted effect of over 50% in size
MARV entry inh = blocks Marburg virus binding to or entry into cells. Potency, µM (highest dose often 37.8 µM), inactives show top-dose activity change, negative = inhibition, actives largely listed as inhibitors. Marburg virus pseudotyped entry inhibition, cell reporter. 300,000 compounds, 1.8% hits; calls by dose curve; tested in HEK293 cells; further: potency means the concentration at half of the fitted maximal effect
FMDV antiviral = foot and mouth disease virus antiviral activity | Potency, µM (titrated, usually from 57.9 µM), for inactives: top-dose activity change, negative = inhibition, most hits filed as inhibitors | 410,000 compounds, 1.2% hits | FMDV antiviral cell-based qHTS; calls by dose curve; tested in HEK293T cells; further: read-out not given here; potency means the concentration at half of the fitted maximal effect; nearly all actives have a fitted effect of over 45% in size
HCV inh = HCV inhibition | Huh7.5.1 HCVcc-Cre infection, luciferase reporter, 44 h | Potency, µM (series often up to 41.8 µM), for inactives: top-dose activity change, negative = inhibition, most hits filed as inhibitors | 340,000 compounds, 3.4% hits; active means well fitted inhibition curve with a large enough effect; inconclusive means small, poorly fitted or top-dose-only effect, or another doubt; inactive means no such curve, though single readings can be large or run the other way; further: potency means the concentration at half of the fitted maximal effect
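Compounds are dispensed onto cells plated 4 h earlier at 1,000 per well, with HCVcc-Cre virus (about 0.5 moi) added next. Following 44 h of culture, luminescent signal is measured for 15 sec after 15 min with substrate at room temperature.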
HCMV inh = inhibitors of human cytomegalovirus | HFF cells, HCMV-luciferase reporter, 72 h; hits give low values | 410,000 compounds, 4.5% hits | activity change, negative = inhibition, % at 57.5 µM | AID 1259415; in the data active means activity change below about -60%; inconclusive means no clear call, values can overlap the other calls; inactive means above about -39%
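Human foreskin fibroblasts infected with luciferase-reporter HCMV at MOI 1 PFU/cell, compounds at two doses. Luciferase measured 72 h post infection; normalized to buffer-only basal and Salinomycin (10uM) controls.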
Numbers without * were called inactive; ? = inconclusive; nt = no result given; ! = repeats disagree; [ ] = dose if it differs, or a comment. On the % scale 0 is the no-effect control and ±100 the full control effect.

SMILES	LASV entry inh	MARV entry inh	FMDV antiviral	HCV inh	HCMV inh
Cc1ccc(NC(=O)COC(=O)c2nn(C)c(=O)c3ccccc23)cc1F	nt	nt	-9.3%	4.9%	2.7
Cn1nc(-c2ccccc2F)c2cc(C(=O)N3CCN(c4ccccc4F)CC3)sc21	?	-9.9%[46.1 µM]	-6.7%	nt	-27.5
COc1cc(C2c3cc4c(cc3CC3COC(=O)C32)OCO4)cc(OC)c1OC (stereo not drawn)	nt	nt	-14.4%	?	0.6
O=C(NCc1ccc(Cl)cc1)c1ccc2c(=O)n(CC3CCCO3)c(=S)[nH]c2c1 (stereo not drawn)	?	7.8%[46.1 µM]	17.8µM*	?	?
Cc1cccc(Nc2nc(N)c([N+](=O)[O-])c(NCc3ccccc3)n2)c1	?	?	-26.2%	?	-94.2*
Cc1nc2c(-c3ccc(Cl)cc3)c(C)[nH]n2c(=O)c1Cc1ccccc1	?	3.98µM*	-29.4%	?	-99.1*
CCCCNC(=O)N[C@H]1CC[C@@]23CCCN2C(=O)CCC[C@H]3[C@H]1C	nt	nt	nt	nt	-7.9
O=C(Nc1ccc(Cl)cc1)N1CCC(c2nc(-c3ccccc3Cl)no2)CC1	-43.7%	?	0.0%	7.08µM*	-32.1
COc1ccc(NC(=O)c2ccc(NC(=O)c3ccco3)cc2)c(OC)c1	-1.8%[46.1 µM]	-11.3%[46.1 µM]	2.2%	?	-36.5
COc1ccc2c(c1)[C@H]1[C@H](CO2)[C@H](c2ccccc2)[C@]2(C)C(=O)Nc3ccc(C)cc3C(=O)N12	nt	nt	-24.9%	11.2µM*	-26.4
Clc1cccc(-c2nc(NCc3cccnc3)c3ccccc3n2)c1	29.2%	-18.2%	-2.3%	2.82µM*	-26.2
CC(/C=N\NC(=O)Cn1c(C)nc2ccccc21)=C\c1ccccc1	-22.9%	?	?	?	-85.8*
COc1ccc(OC)c(-c2csc(NC(=O)Cc3ccccc3F)n2)c1	?	?	48.7%	?	39.6
CC(=O)c1ccc(NS(=O)(=O)c2c(C)nc3scc(C)n3c2=O)cc1	-1.1%[46.1 µM]	4.2%[46.1 µM]	18.0%	nt	-2.5
O=C(Nc1nccs1)c1ccc(N2C(=O)C3CCCCC3C2=O)cc1 (stereo not drawn)	3.8%	3.0%[46.1 µM]	25.1%	-8.2%	13.1
Cc1ccc(C(NC(=O)C2CCCCC2)c2c(O)ccc3ccccc23)cc1 (stereo not drawn)	?	?	-20.8%	?	-66.4*
c1ccc(CCCNc2ncnc3nc[nH]c23)cc1	2.8%	7.0%	-14.6%	?	5.2
COc1cccc(NC(=O)CN(c2cccc(C(F)(F)F)c2)S(C)(=O)=O)c1	?	?	-7.0%	-3.9%	10.7
CCn1c(NCc2ccccc2Cl)nc2ccccc21	?	16.4%	38.9%	?	4.5
COC(=O)C(c1ccccc1Cl)N1CCc2sccc2C1 (stereo not drawn)	nt	nt	-8.8%	nt	nt
COC(=O)c1cc2c(cc1N)OCCO2	?	-1.3%[46.1 µM]	25.3%	3.4%	-5.1
O=C(c1ccco1)N1CCN(c2nc(C3CC3)nc3c2nnn3Cc2ccccc2Cl)CC1	?	?	35.5µM*	?	-36.3
NC(=S)Cc1nc(-c2ccc(Cl)cc2)cs1	nt	nt	-15.1%	11.2µM*	?
CC(C)(C)Sc1ccc([N+](=O)[O-])cc1C(=O)Nc1ccncc1	15.4%	4.0%[46.1 µM]	34.2%	-6.9%	-2.9
N#CC1=C(N)Oc2cc(N)ccc2C1c1cccnc1 (stereo not drawn)	-1.5%	15.8µM*	-20.7%	-12.4%	4.0
SMILES	LASV entry inh	MARV entry inh	FMDV antiviral	HCV inh	HCMV inh
CC(=O)c1c(C)[nH]c(C(=O)OCc2ccccc2F)c1C	?	?	15.2%	17.8µM*	?
CC(N)Cc1c[nH]c2ccc(OCc3cccs3)cc12 (stereo not drawn)	7.3%	20.6µM*	0.0%	?	?
COc1ccc(-c2nc3c(-c4ccc(Cl)cc4)cnn3cc2C)cc1F	?	0.0%[46.1 µM]	-8.2%	-16.8%	-76.3*
Cc1ccc2[nH]cc(CCNC(=O)c3ccco3)c2c1	2.5%[46.1 µM]	-10.3%[46.1 µM]	0.0%	5.4%	39.9
CCOC(=O)C1CCCN(C(=O)COc2ccc(C(=O)c3ccc(F)cc3)cc2)C1 (stereo not drawn)	nt	nt	?	12.6µM*	-27.3
CCOC(=O)C1=CC[C@@H](c2ccc([N+](=O)[O-])cc2)N(S(=O)(=O)c2ccc(C)cc2)[C@H]1c1ccccc1	nt	nt	-17.2%	nt	-14.3
COc1cccc(CC(=O)Nc2ccc3nc(C)sc3c2)c1	3.2%	?	37.4%	-3.6%	-4.3
CC1(C)C(=O)NC2=C1C(=O)C(=O)c1ccccc12	nt	nt	14.1µM*	nt	nt
O=C(Nc1cccc2c1CCCC2)c1ccc(Cl)c([N+](=O)[O-])c1	0.4%	-6.5%	25.1µM*	?	-26.0
CC(C)CNC(=O)c1cc2nc(C3CC3)cc(C(F)(F)F)n2n1	-0.6%	-6.7%	12.8%	7.94µM*	-18.6
N#C/C(=N\Nc1ccc(Cl)cc1)C(N)=S	?	?	-19.8%	?	-92.4*
COc1cccc2sc(Nc3nnc(-c4ccccc4Cl)o3)nc12	?	?	11.1%	?	-60.2*
Cc1cc(NC(=O)CCC(=O)N(Cc2ccco2)C(C(=O)NC2CCCC2)c2ccccc2)no1 (stereo not drawn)	-3.2%[46.1 µM]	?	4.3%	9.5%	-27.5
O=C(Nc1nccs1)c1ccc(S(=O)(=O)NCC2CCCCC2)cc1	25.2%[14.3 µM]	?	18.4%	nt	-82.5*
Cc1nc(-n2nc(C)c(Cc3ccc(Cl)cc3)c2C)sc1C(=O)N1CCC(C)CC1	5.5%[46.1 µM]	10.4%[46.1 µM]	?	nt	-18.5
Cc1csc(NC(=O)c2ccco2)n1	-11.6%	?	21.2%	0.9%	-84.3*
O=C1c2ccccc2C(=O)C12OC2c1ccc(Cl)cc1Cl (stereo not drawn)	11.6%	?	28.2µM*	-3.7%	-9.2
COc1ccccc1C1c2c(-c3ccc(Cl)cc3)n[nH]c2C(=O)N1c1ccc(C)cc1 (stereo not drawn)	?	?	?	nt	-105.0*
COc1cc(/C=C/c2c([N+](=O)[O-])c(=O)n(C)c(=O)n2C)cc(OC)c1OC	?	-21.3%	nt	-9.2%	-67.4*
C/C(=N\NC(=O)c1ccncc1)c1cccc(NC(=O)c2ccc(C(C)(C)C)cc2)c1	?	?	-1.4%	10µM*	63.8
CN(C)c1ccc(/C=N/NC(=O)c2ccc3c(c2)OCO3)cc1	nt	nt	57.1%	-3.5%	-66.0*
Nc1nc(Nc2ccccc2)nc(NCc2ccccc2)c1[N+](=O)[O-]	?	?	?	?	-75.2*
Cc1ccc(-c2cc3c(N=O)c4ccccc4c-3n[nH]2)cc1	20.4%	12.5%[46.1 µM]	-12.5%	14.3%	-93.6*
COc1ccccc1-c1nnc(Nc2nc3c(OC)cccc3s2)o1	?	?	-11.5%	?	-75.9*
